Results taken from PubChem BioAssay (EPA / NIEHS).
The source made the active and inactive calls. Rule for the calls: active = hit-call score of the fitted dose curve at least 0.9, where 1 is the maximum; inactive = score below 0.9.

How the values were obtained:
Conditions in all cases: mRNA level, 48 h; actives raise or lower the signal
[1] = read-out: Intercellular Adhesion Molecule 1 (ICAM1), ICAM1 (gene 3383); assay: LTEA_HepaRG_ICAM1: Life Technologies and Expression Analysis (LTEA) Assay for Intercellular Adhesion Molecule 1 (ICAM1) using HepaRG (AID 2283507)
Method in brief: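 Gain or loss of transcript in HepaRG hepatic cells is quantified by qRT-PCR after 48 h chemical exposure (up to 100 uM, half-log steps), with DMSO as baseline.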

[2] = read-out: Insulin-like growth factor-binding protein 1 (IGFBP1), IGFBP1 (gene 3484); assay: LTEA_HepaRG_IGFBP1: Life Technologies and Expression Analysis (LTEA) Assay for Insulin-like growth factor-binding protein 1 (IGFBP1) using HepaRG (AID 2283508)
Method in brief: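 mRNA induction or loss was quantified by qRT-PCR after 48 h chemical exposure of human HepaRG cells, with 0.5% DMSO as vehicle and baseline. Concentration-response over eight points up to 100 uM.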

[3] = read-out: Interleukin 6 (IL6), IL6 (gene 3569); assay: LTEA_HepaRG_IL6: Life Technologies and Expression Analysis (LTEA) Assay for Interleukin 6 (IL6) using HepaRG (AID 2283509)
Method in brief: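 Transcript levels, normalized to three housekeeping genes, were quantified by qRT-PCR after 48 h chemical treatment of HepaRG cells. Eight-point half-log series from 100 uM in 0.5% DMSO, duplicates. Fitted both directions against DMSO baseline.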

[4] = read-out: Potassium channel subfamily K member 1 (KCNK1), KCNK1 (gene 3775); assay: LTEA_HepaRG_KCNK1: Life Technologies and Expression Analysis (LTEA) Assay for Potassium channel subfamily K member 1 (KCNK1) using HepaRG (AID 2283511)
Method in brief: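 KCNK1 transcript measured by TaqMan qRT-PCR against three housekeeping genes, after HepaRG cells were treated 48 h with eight half-log concentrations (top 100 uM, 0.5% DMSO). Curves fitted bidirectionally relative to vehicle.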

[5] = read-out: JUN Transcription Factor, JUN (gene 3725); assay: LTEA_HepaRG_JUN: Life Technologies and Expression Analysis (LTEA) Assay for JUN Transcription Factor using HepaRG (AID 2283513)
Method in brief: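 mRNA measured by TaqMan qRT-PCR after 48 h chemical exposure of HepaRG cultures; normalization to three housekeeping genes. Duplicate eight-point half-log curves from 100 uM in 0.5% DMSO; gain or loss fitted against DMSO baseline.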

[6] = read-out: Lipase C (LIPC), LIPC (gene 3990); assay: LTEA_HepaRG_LIPC: Life Technologies and Expression Analysis (LTEA) Assay for Lipase C (LIPC) using HepaRG (AID 2283514)
Method in brief: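 LIPC expression was quantified by qRT-PCR against three housekeeping genes (ACTB, GAPDH, POLR2A). Differentiated human HepaRG cells received eight half-log doses (top 100 uM, 0.5% DMSO) in duplicate for 48 h; fitting bidirectional relative to DMSO.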

[7] = read-out: Lipoprotein lipase (LPL), LPL (gene 4023); assay: LTEA_HepaRG_LPL: Life Technologies and Expression Analysis (LTEA) Assay for Lipoprotein lipase (LPL) using HepaRG (AID 2283515)
Method in brief: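 LPL transcript levels quantified by TaqMan qRT-PCR against three housekeeping genes after 48 h chemical treatment of HepaRG cells. Eight-point half-log series from 100 uM in 0.5% DMSO, tested in duplicate; bidirectional fitting versus vehicle.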

[8] = read-out: Keratin 19 (KRT19), KRT19 (gene 3880); assay: LTEA_HepaRG_KRT19: Life Technologies and Expression Analysis (LTEA) Assay for Keratin 19 (KRT19) using HepaRG (AID 2283512)
Method in brief: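 Gene-expression endpoint in the human liver line HepaRG after 48 h exposure to up to 100 uM test chemical with 0.5% DMSO vehicle; KRT19 mRNA by qRT-PCR, analyzed bidirectionally versus DMSO.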

[9] = read-out: Interleukin 6 Receptor (IL6R), IL6R (gene 3570); assay: LTEA_HepaRG_IL6R: Life Technologies and Expression Analysis (LTEA) Assay for Interleukin 6 Receptor (IL6R) using HepaRG (AID 2283510);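 for AC50: differentiated human HepaRG liver cells in serum-free induction medium; TaqMan qRT-PCR signal normalized to ACTB GAPDH and POLR2A housekeeping genes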
Method in brief: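 IL6R transcript level by qRT-PCR after 48 h chemical exposure (8-point, half-log, max 100 uM, 0.5% DMSO vehicle) of HepaRG cells in serum-free induction medium. Normalized to three housekeeping genes; curves fitted in both directions relative to DMSO.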

Measured: AC50

Cc1ccc(-c2cc(C(F)(F)F)nn2-c2ccc(S(N)(=O)=O)cc2)cc1
inactive: [2] | [4] | [6]
active: [1] 50 µM | [3] 81.4 µM | [5] 83.4 µM | [7] 87.4 µM

CCC(C)N(C)C(=O)c1cc2ccccc2c(-c2ccccc2Cl)n1 (centres undefined)
active: [2] 57.6 µM
not listed: [8] | [9]
inactive: all other assays above

CC(=O)O[C@]1(C(C)=O)CC[C@H]2[C@@H]3C=C(Cl)C4=CC(=O)[C@@H]5C[C@@H]5[C@]4(C)[C@H]3CC[C@@]21C
active: [2] 50 µM | [8] 17.9 µM | [7] 13.3 µM
not listed: [9]
inactive: all other assays above

CC(=O)S[C@H](C(=O)N[C@H]1Cc2ccccc2[C@H]2CCC[C@@H](C(=O)O)N2C1=O)C(C)C
not listed: [4]
inactive: all other assays above

NCCOCCOCCN
not listed: [4]
inactive: all other assays above

O=C(O)c1cccnc1
not listed: [8] | [9]
inactive: all other assays above

N[C@@H](Cc1c[nH]c2ccccc12)C(=O)O
not listed: [4] | [8]
inactive: all other assays above

CC(=O)O
not listed: [4] | [8]
inactive: all other assays above

Cc1cn([C@H]2C=C[C@@H](CO)O2)c(=O)[nH]c1=O
not listed: [4] | [9]
inactive: all other assays above

O=C(O)c1[nH]n(-c2ccc(S(=O)(=O)O)cc2)c(=O)c1N=Nc1ccc(S(=O)(=O)O)cc1
not listed: [4] | [8] | [9]
inactive: all other assays above

C=CCc1ccc(OC)c(OC)c1
not listed: [8] | [9]
inactive: all other assays above

S=c1[nH]c2ccccc2s1
not listed: [4] | [8]
inactive: all other assays above

CC(C)(C)c1ccccc1
not listed: [4] | [8]
inactive: all other assays above

CC1=C(C)S(=O)(=O)CCS1(=O)=O
active: [5] 74.6 µM | [6] 85.8 µM | [7] 75.3 µM
inactive: [1] | [2] | [3] | [4]

CC(C)c1cccc(C(C)C)c1
not listed: [4] | [8] | [9]
inactive: all other assays above

CCCCCCC(C=O)=Cc1ccccc1
not listed: [8] | [9]
inactive: all other assays above

CO[C@@H]1COCC[C@@H]1N[C@@H]1CC[C@@](C(=O)N2CCc3ncc(C(F)(F)F)cc3C2)(C(C)C)C1
not listed: [9]
inactive: all other assays above

COC(=O)[C@H]1[C@H]2C[C@@H]3c4[nH]c5cc(OC)ccc5c4CCN3C[C@H]2C[C@@H](OC(=O)c2cc(OC)c(OC)c(OC)c2)[C@@H]1OC
active: [1] 28.7 µM | [2] 47.7 µM | [3] 29.1 µM | [9] 42.2 µM | [5] 8.38 µM | [6] 49.4 µM
inactive: [7]

O=C1NC(=O)C(c2ccccc2)(c2ccccc2)N1
not listed: [9]
inactive: all other assays above

CC(COCC(C)OC(=O)c1ccccc1)OC(=O)c1ccccc1 (centres undefined)
not listed: [4] | [8] | [9]
inactive: all other assays above

CCc1nc(N)nc(N)c1-c1ccc(Cl)cc1
inactive: [1] | [3] | [5]
active: [2] 57.7 µM | [9] 26.7 µM | [6] 68.6 µM | [7] 75.1 µM

Cc1c(C)c2c(c(C)c1O)CCC(C)(COc1ccc(CC3SC(=O)NC3=O)cc1)O2 (centres undefined)
active: [2] 50 µM | [3] 88.2 µM | [5] 70.9 µM | [6] 25.1 µM | [7] 4.12 µM
inactive: [1] | [8]

CC(C)COC(=O)CCCCC(=O)OCC(C)C
not listed: [4] | [8]
inactive: all other assays above

CSc1ccc(Oc2ccc(S(N)(=O)=O)cc2CN(C)C)cc1C
active: [2] 69.7 µM | [3] 88.2 µM | [8] 50 µM | [7] 77 µM
inactive: [1] | [9] | [5] | [6]

O=Cc1ccccc1C=O
not listed: [4]
inactive: all other assays above
